Compounds with a hit are over-represented: about 5.1% of the library has one in this group of screens.
TMEM16A act: TMEM16A chloride channel activators or potentiators, primary screen, cell-based, HTS | 0.3% of 340,000 active | B-score at 10 µM | Anoctamin-1 (Mus musculus), Q8BHY3 | HEK293 TMEM16A/YFP-H148Q/I152L, iodide quench fluorescence; stronger effect = lower value;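 active = fluorescence-ratio B-score plate-corrected deviation score at least 3 library SD below zero, with starting fluorescence score within 5 deviations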;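 note: channel opened by trigger with iodide after compound preincubation; score built on the fluorescence ratio of max minus min over baseline; more negative score means more quench and so TMEM16A activation or potentiation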
Target sequence (Q8BHY3 whole entry, looked up): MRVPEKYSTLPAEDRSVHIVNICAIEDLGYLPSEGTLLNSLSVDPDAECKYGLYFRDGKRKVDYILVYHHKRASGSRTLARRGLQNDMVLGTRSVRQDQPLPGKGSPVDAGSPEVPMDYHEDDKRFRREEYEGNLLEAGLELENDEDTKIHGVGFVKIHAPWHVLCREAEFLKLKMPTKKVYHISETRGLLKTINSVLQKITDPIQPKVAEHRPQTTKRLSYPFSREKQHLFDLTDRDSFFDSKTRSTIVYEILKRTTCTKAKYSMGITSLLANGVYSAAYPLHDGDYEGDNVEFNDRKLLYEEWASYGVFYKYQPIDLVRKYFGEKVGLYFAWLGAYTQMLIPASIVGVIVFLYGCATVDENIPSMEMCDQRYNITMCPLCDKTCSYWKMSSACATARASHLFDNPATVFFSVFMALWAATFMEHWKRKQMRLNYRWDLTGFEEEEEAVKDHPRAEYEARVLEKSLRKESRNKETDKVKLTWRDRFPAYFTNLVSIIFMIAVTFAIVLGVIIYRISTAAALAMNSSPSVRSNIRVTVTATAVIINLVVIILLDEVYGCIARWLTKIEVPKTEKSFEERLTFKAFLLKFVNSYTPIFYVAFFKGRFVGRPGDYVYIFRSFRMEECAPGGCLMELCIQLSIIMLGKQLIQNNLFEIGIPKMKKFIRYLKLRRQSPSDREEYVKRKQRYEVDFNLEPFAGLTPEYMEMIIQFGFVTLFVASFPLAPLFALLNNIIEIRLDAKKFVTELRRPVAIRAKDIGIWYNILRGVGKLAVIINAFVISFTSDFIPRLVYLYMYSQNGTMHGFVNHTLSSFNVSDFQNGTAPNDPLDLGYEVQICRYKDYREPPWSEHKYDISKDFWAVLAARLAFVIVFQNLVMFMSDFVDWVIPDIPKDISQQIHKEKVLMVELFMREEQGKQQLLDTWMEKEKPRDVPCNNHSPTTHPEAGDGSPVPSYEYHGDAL
CRFBP-R2 block: antagonists of CRF-BP/CRF-R2 complex, primary screen, cell-based, HEK293, calcium dye fluorescence, uHTS; CRF-induced calcium fluorescence; inhibition, % at 11.8 µM; 0.59% of 350,000 active; AID 588475, 2011;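 active = inhibition of the ligand-induced calcium signal above about 50% at the single tested concentration, limit read from the data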
TMEM16A inh: TMEM16A chloride channel inhibitors, primary screen, cell-based, HTS; Anoctamin-1 (Mus musculus), Q8BHY3; HEK293 TMEM16A/YFP iodide influx fluorescence, ionomycin; normalized B-score (activity score, 25-100; higher = stronger inhibition) at 10 µM; 1.2% of 310,000 active; AID 588511, 2011;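 active = ratio plate-corrected score three or more library SD toward inhibition, starting fluorescence score within five deviations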;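 note: score derived from kinetic fluorescence span divided by baseline fluorescence per well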
CRFBP-R2 agonist: agonists of CRF-BP/CRF-R2 complex, primary screen, cell-based, HEK293, calcium dye fluorescence, uHTS; CRF-binding protein / CRF receptor 2 complex (human); calcium dye fluorescence (FLIPR); percent of saturating CRF peptide response; activation, % at 13.2 µM; 0.46% of 350,000 active;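 active = activation of at least 50%, plus an integration ratio under a set limit after plate pattern correction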
GRIN3A LBD mod: binders of NR3A ligand-binding domain, primary screen, biophysical, differential scanning fluorimetry, uHTS; Glutamate receptor ionotropic, NMDA 3A (GRIN3A) ligand-binding domain; NR3A LBD differential scanning fluorimetry, Tm shift; 0% = protein alone, 100% = glycine-bound protein; Tm shift relative to glycine control, % at 25 µM; 2.5% of 340,000 active; AID 1259313, 2017;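 active = melting temperature shift of at least 10% of the positive control shift, at one fixed dose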
MPTP block: mitochondrial permeability transition pore inhibitors, primary screen, biochemical, isolated mouse mitochondria, absorbance; Ca2+ swelling absorbance, 30 min; inhibition, % at 10 µM; 1.4% of 360,000 active;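 active = inhibition of 50% or more, scaled per plate between neutral and stimulator controls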
MPTP counter: fluorescence retest of MPTP screen hits in isolated mitochondria, single concentration; 78% of 5,000 active; shares compounds with MPTP block; membrane potential, Rhodamine 123 fluorescence; inhibition, % at 10 µM; AID 624504, 2012; in the data active = inhibition above about 22%
MPTP abs DR: mitochondrial permeability transition pore inhibitors, dose response, biochemical, absorbance, uHTS hits | shares compounds with MPTP block | isolated mitochondria swelling | IC50, µM | 58% of 780 active | AID 651561, 2012; in the data active = IC50 below about 20 µM
MPTP cs DR: fluorescent counter-screen in isolated mitochondria, dose response, counter-screen for MPTP inhibitor project, biochemical, fluorescence, uHTS hits. IC50, µM. shares compounds with MPTP block. isolated mitochondria counterscreen, fluorescence read-out. 49% of 780 active. AID 651564, 2012; in the data active = IC50 below about 80 µM
Numbers stand for hits; – = inactive; · = no result given; ! = not active in a repeat.

SMILES	TMEM16A act	CRFBP-R2 block	TMEM16A inh	CRFBP-R2 agonist	GRIN3A LBD mod	MPTP block	MPTP counter	others
Cc1ccc(NC(=O)Nc2ccccc2)cc1[N+](=O)[O-]	–	–	–	–	13	77	101
Cc1ccc2sc(N(CCCN(C)C)C(=O)c3ccc(S(=O)(=O)N(C)Cc4ccccc4)cc3)nc2c1C	–	–	–	–	–	71	–
O=C(COc1ccc(-c2ccccc2)cc1)Nc1cccnc1	–	–	·	–	–	87	102
COC(=O)[C@]12CCCCC=C1N(Cc1ccc3c(c1)OCO3)C(=O)[C@H](CC(=O)N1CCCCC1)C2	·	·	·	·	·	–	·
O=C(COc1ccc(S(=O)(=O)NC2CCCCC2)cc1Cl)NCC1CCCO1 (stereo unspecified)	–	–	–	–	–	–	·
Cc1cc2c(NC(=O)Nc3ccc(C(F)(F)F)cc3)cccc2nn1	–	–	–	–	–	85.8	85.1
C=CCC[C@@H](Cc1ccc(F)cc1)C(=O)OC[C@@H](NC(=O)[C@@H](CC=C)CC(=O)N[C@@H](CO)Cc1ccccc1)C(C)(C)C	–	–	·	–	–	–	·
O=C(O)c1cc(-n2nnnc2SCc2ccc([N+](=O)[O-])cc2)ccc1Cl	–	–	–	–	–	–	·
Cc1ccc(NC(=O)CCC(=O)c2cc(C)sc2C)nc1	–	–	–	–	·	–	·
O=C(Cc1ccc(F)cc1)Nc1cc(S(=O)(=O)N2CCOCC2)ccc1N1CCCCC1	·	–	·	–	·	–	·
COc1ccc2[nH]c3c(c2c1)CCN1C(=O)C(CC(=O)NCCc2ccccn2)C[C@H](C(=O)N2CCOCC2)[C@@]31CCC1CCCC1 (stereo partly specified)	·	–	·	–	–	–	·
CC1CCc2c(sc3nc(C4CC4)nc(N4CCN(C(=O)c5ccco5)CC4)c23)C1 (stereo unspecified)	–	–	100	–	–	64	68
CN1C(C(=O)Nc2ccc(OC(F)(F)F)cc2)=CC(c2cccs2)=NS1(=O)=O	–	–	–	–	–	74	84
COc1ccc(CCN(C)C(=S)Nc2cccc(C)c2)cc1OC	–	–	–	–	–	–	·
COc1ccc(NC(=O)Nc2ccc(C)cc2OC(F)F)cc1OC	–	–	–	–	–	52	36
O=C(/C=C/c1cccc([N+](=O)[O-])c1)NCCSCc1cccc(Cl)c1	–	–	100	–	–	63	56
O=C(NCCC1CCCCN1S(=O)(=O)c1ccccc1)C(=O)Nc1ccc(F)cc1F (stereo unspecified)	–	–	–	–	–	–	·
CCCCOC(=O)Oc1ccc2c(=O)c(Oc3cc(C)cc(C)c3)coc2c1	–	–	–	–	–	–	·
Cc1cc(NC(=S)Nc2ccccc2)ccc1Br	–	–	–	–	–	71.3	78.6
COc1cccc(NC(=O)CN2C(=O)COc3ccc(S(=O)(=O)N4CCCCCC4)cc32)c1	–	–	–	–	–	–	·
O=C(NCCCn1ccnc1)Nc1ccc(Cl)c(Cl)c1	–	–	–	–	–	79	88
COc1ccc(N(C(=O)Cn2nnc(-c3ccc(F)cc3)n2)C(C)C(=O)NC2CCCC2)cc1OC (stereo unspecified)	–	–	–	–	–	–	·
CC(CC(=O)Nc1ccc(Cl)c([N+](=O)[O-])c1)c1ccccc1 (stereo unspecified)	–	–	100	–	–	105	90
COc1ccc(CN2CCC(CO)(CCOc3ccccc3)CC2)cc1C	–	88	–	–	–	68	–	MPTP abs DR=20;MPTP cs DR=–
CC(NC(=S)Nc1ccc(OC(F)F)cc1OC(F)F)C(C)(C)C (stereo unspecified)	–	–	–	–	–	86	91
SMILES	TMEM16A act	CRFBP-R2 block	TMEM16A inh	CRFBP-R2 agonist	GRIN3A LBD mod	MPTP block	MPTP counter	others
Cc1ccc(NC(=O)C2(C)CCN2C(=O)CCC2CCCC2)cc1C (stereo unspecified)	·	·	·	·	·	–	·
COc1ccc2nc(N3CCCCC3)c(/C=C3\SC(=S)NC3=O)cc2c1	–	–	–	–	–	76	44
O=c1oc2cc(O)ccc2cc1-c1nc2c(s1)CCc1ccccc1-2	–	–	–	279	565	89	84
CCOc1cc(CNCCc2ccc(S(N)(=O)=O)cc2)ccc1OCc1ccccc1	–	–	–	–	–	105	41
CCCCOc1ccc(CSCCNC(=S)Nc2ccccc2)cc1	–	–	–	–	–	97	95
COc1ccc(-n2c(C)cc(/C=C3\SC(=S)NC3=O)c2C)cc1	–	–	–	–	–	–	·
CC1CCC(C(C)C)C(OCC(O)CN2CCN(Cc3ccccc3)CC2)C1 (stereo unspecified)	–	–	–	–	–	86.3	–	MPTP abs DR=–;MPTP cs DR=40.3
Cc1ccc(F)cc1NC(=O)COC(=O)C1CC2CCCC(C1)C2=O (stereo unspecified)	·	–	·	–	·	–	·
c1ccc(CSc2ccc(-c3ccccn3)nn2)nc1	–	–	–	–	–	–	·
Cc1csc(SCC(=O)c2c(N)n(CC(C)C)c(=O)n(C)c2=O)n1	–	–	–	–	–	51	–	MPTP abs DR=–;MPTP cs DR=5.8
CC(=O)Nc1ccc(C)c([N+](=O)[O-])c1	–	–	–	–	–	–	·
Nc1ccn(C2CCCCO2)c(=O)n1 (stereo unspecified)	–	–	·	–	–	–	·
OC(COc1ccc(OCC(O)CN2CCN(Cc3ccccc3)CC2)cc1)CN1CCN(Cc2ccccc2)CC1 (stereo unspecified)	–	–	–	–	–	53.7	–	MPTP abs DR=12.4;MPTP cs DR=29.6
CCC(C)NC(=O)CSc1nnc(-c2ccc(OC)c(OC)c2)c(-c2ccc(OC)c(OC)c2)n1 (stereo unspecified)	–	–	–	–	–	–	·
CC(Cc1cccs1)NC(=O)c1cccs1 (stereo unspecified)	–	–	–	–	–	–	·
O=[N+]([O-])c1cccc2c(Cl)ccnc12	–	–	–	–	–	–	·
CC(NC(=O)c1cc(S(=O)(=O)N2CCOCC2)ccc1N1CCCC1)c1ccc(Cl)c(Cl)c1 (stereo unspecified)	–	–	–	–	–	–	·
O=C(NC(c1cccnc1)C(F)(F)F)c1cc(COc2ccc3c(c2)CCCC3)on1 (stereo unspecified)	–	–	25	–	–	100.4	85.9
Cc1ccnc(NC(=O)c2cccc(OC(F)F)c2)n1	–	–	–	–	–	–	·
Cc1ccc(NC(=O)CSc2nn(-c3ccccc3)c(=S)s2)cc1S(=O)(=O)N(C)C	–	–	25	–	–	98	76
Fc1ccc(NC(=S)Nc2cccc3ccccc23)cc1F	–	–	–	–	–	81	98

High-throughput results from PubChem.
